Screening data (PubChem BioAssay)
RGS16-Gao HTS = modulators of RGS16 binding to Galphao, primary screen, biochemical, human proteins, multiplexed bead flow cytometry; bead-based flow cytometry RGS16-Galphao binding, fluorescence; actives lie on both sides; hit rate 0.38% among 220,000; binding response (% of control), % at 10 µM; AID 1441, 2008; Regulator of G-protein signaling 16 (Homo sapiens) + Guanine nucleotide-binding protein …;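 further: Galphao activated by GDP with aluminum fluoride before binding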
GSH bead fluor = compound fluorescence on glutathione beads, profiling panel, artefact control, biophysical, 488/530 nm, flow cytometry; GSH beads flow cytometry, compound fluorescence 488/530 nm; active compounds read high; fluorescence (KMESF) at 10 µM; hit rate 0.25% among 190,000; AID 1776, 2009; in the data active means fluorescence above about 89;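 further: glutathione beads carrying GST-tagged Bcl family fusion proteins plus one bare bead set; values are compound well signal with DMSO vehicle wells as background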
RGS4-Gao reg = modulators of RGS4 binding to Galphao, primary screen, biochemical, multiplexed bead flow cytometry. Guanine nucleotide-binding protein G(o) subunit alpha (Homo sapiens), P09471. actives lie on both sides. binding response (% of control), % at 10 µM. hit rate 0.33% among 220,000; in the data active means binding response below about 49% or above about 150%; inactive means in between;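 further: fluorescent Galphao activated with aluminum fluoride binding bead-coupled RGS4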
Target sequence (P09471 whole entry, looked up): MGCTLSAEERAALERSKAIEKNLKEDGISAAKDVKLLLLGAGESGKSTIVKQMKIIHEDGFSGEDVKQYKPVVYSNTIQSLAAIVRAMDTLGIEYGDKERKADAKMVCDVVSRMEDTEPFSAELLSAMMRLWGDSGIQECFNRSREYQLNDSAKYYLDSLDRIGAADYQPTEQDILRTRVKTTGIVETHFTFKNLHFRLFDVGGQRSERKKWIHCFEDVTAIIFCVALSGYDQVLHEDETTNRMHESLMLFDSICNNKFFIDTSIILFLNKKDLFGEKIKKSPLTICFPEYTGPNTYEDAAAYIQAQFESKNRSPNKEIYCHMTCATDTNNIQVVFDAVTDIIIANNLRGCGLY
RGS7-Gao = RGS7-Galphao binding modulators, primary screen, biochemical, multiplexed bead flow cytometry; actives lie on both sides; binding response (% of control), % at 10 µM; hit rate 0.35% among 220,000; in the data active means binding response below about 49% or above about 150%; inconclusive means no clear call, values can overlap the other calls; inactive means in between;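 further: fluorescent Galphao held in activated GDP-AlF4 state binding bead-coupled RGS7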
Avidin fluor = green autofluorescence of compounds with avidin beads – biophysical, 488/530 nm, flow cytometry, artefact control, profiling panel. compound fluorescence 488/530 nm; active compounds read high. fluorescence (KMESF) at 10 µM. hit rate 0.38% among 220,000; in the data active means fluorescence above about 47
RGS8-Gao reg = RGS8-Galphao binding modulators, primary screen, biochemical, multiplexed bead flow cytometry | Guanine nucleotide-binding protein G(o) subunit alpha (Homo sapiens), P09471 | actives lie on both sides | response (percent of control binding), % at 10 µM | hit rate 0.34% among 220,000 | AID 1423, 2008; in the data active means response below about 60% or above about 140%; inactive means in between;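 further: Galphao activated as the GDP aluminium fluoride complex binding bead-coupled RGS8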
RGS-Gao = modulators of RGS–Galpha-o binding, primary screen, biochemical, multiplexed beads, flow cytometry, RGS4/7/8/16/19. RGS4–Galpha-o binding response, % at 10 µM. multiplexed bead flow cytometry. hit rate 99% among 1,600. shares compounds with RGS16-Gao HTS;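 further: fluorescently labeled Galpha-o bound to GDP with aluminium fluoride binding biotinylated RGS beads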
Biotin-avidin = disruption of biotin probe capture by avidin, counter-screen for RGS protein interaction modulators, biochemical, flow cytometry, bead-based; shares compounds with RGS16-Gao HTS; streptavidin beads, fluorescein-biotin binding; inhibition, % at 10 µM; 1,700 tested, under 10 active;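 active means inhibition above 50%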;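 further: median green fluorescence of gated singlet beads compared with DMSO control wells; 0% = DMSO wells and 100% = complete loss of bead fluorescence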
RGS8-Gao single = RGS8-Galphao binding modulators, confirmation, biochemical, multiplexed bead flow cytometry, single concentration; shares compounds with RGS16-Gao HTS; bead-based flow cytometry RGS8-Galphao binding, fluorescence; actives lie on both sides; binding response (% of control), % at 10 µM; hit rate 3% among 1,700; AID 1836, 2009; in the data active means binding response below about 72% or above about 130%; inactive means in between;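 further: Galphao activated as GDP AlF4 complex before binding bead RGS8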
RGS7-Gao single = RGS7-Galphao binding modulators, confirmation, biochemical, multiplexed bead flow cytometry, single concentration; shares compounds with RGS16-Gao HTS; bead-based flow cytometry RGS7-Galphao binding; actives lie on both sides; response (percent of control binding), % at 10 µM; hit rate 7.8% among 1,700; in the data active means response below about 75% or above about 130%; inactive means in between;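 further: fluorescent Galphao activated with GDP and aluminum fluoride binding bead-coupled RGS7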
RGS16-Gao conf = modulators of RGS16-Galphao protein binding, confirmation, biochemical, single concentration, multiplexed bead flow cytometry; shares compounds with RGS16-Gao HTS; bead-based flow cytometry; actives lie on both sides; response (% of control binding), % at 10 µM; hit rate 4% among 1,700; in the data active means response below about 74% or above about 130%; inactive means in between;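 further: Galphao activated as the GDP aluminium fluoride complex binding bead-coupled RGS16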
RGS4-Gao confirm = modulators of RGS4-Galphao protein binding, confirmation, biochemical, single concentration, multiplexed bead flow cytometry | binding response (% of control), % at 10 µM | hit rate 4% among 1,700 | shares compounds with RGS16-Gao HTS | actives lie on both sides; in the data active means binding response below about 74% or above about 130%; inactive means in between
RGS19-Gao single = regulators of RGS19-Galphao binding, confirmation, biochemical, single point, multiplexed bead flow cytometry; shares compounds with RGS16-Gao HTS; bead-based flow cytometry RGS19-Galphao binding; actives lie on both sides; response (percent of control binding), % at 10 µM; hit rate 5% among 1,700; AID 1841, 2009; in the data active means response below about 50% or above about 160%; inactive means in between;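 further: 100% = no compound control and 0% = blank background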
Target sequence (P09471 whole entry, looked up): as above
Target sequence (P49795 whole entry, looked up): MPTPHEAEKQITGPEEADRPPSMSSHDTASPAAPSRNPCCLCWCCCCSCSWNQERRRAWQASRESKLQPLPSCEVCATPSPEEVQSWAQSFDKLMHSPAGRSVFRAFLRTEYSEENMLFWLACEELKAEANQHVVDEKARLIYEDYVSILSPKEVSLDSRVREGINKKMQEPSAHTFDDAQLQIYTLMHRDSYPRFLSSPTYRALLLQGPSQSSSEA
* hit, by the source's call; [ ] = another dose, or the depositor's remark. Only some compounds are listed: those with a hit (about 1.2% of all), similar ones and a draw of the others. Unless noted, how the calls were made is not given here.

Screening COc1ccc2[nH]c(=O)c(CN(C(=O)c3cccnc3)c3ccccc3C)cc2c1 returned RGS16-Gao HTS 280*[activator], RGS4-Gao reg 307*[activator], RGS7-Gao inconclusive, Avidin fluor 118*, RGS8-Gao reg 142*[activator], Biotin-avidin 1, RGS8-Gao single 96, RGS7-Gao single 56*, RGS16-Gao conf 73*, RGS4-Gao confirm 72* and RGS19-Gao single 39*.
Screening CCc1nc(SCc2cccnc2)[nH]c(=O)c1C returned RGS16-Gao HTS 309*[activator], GSH bead fluor 9, RGS4-Gao reg 108, RGS7-Gao 105, Avidin fluor 13, RGS8-Gao reg 124, RGS-Gao 108*, Biotin-avidin 1, RGS8-Gao single 92, RGS7-Gao single 91, RGS16-Gao conf 91, RGS4-Gao confirm 92 and RGS19-Gao single 68.
Cc1ccc(NC(=O)c2cccc(OCc3c(C)noc3C)c2)cc1 was read as RGS16-Gao HTS 103, GSH bead fluor 10, RGS4-Gao reg 100, RGS7-Gao 99, Avidin fluor 8 and RGS8-Gao reg 103.
`CCCCCCOc1ccc(N2C(=O)CC(SC(=NCC)NCC)C2=O)cc1` (centres undefined) gave RGS16-Gao HTS 117, GSH bead fluor 13, RGS4-Gao reg 110, RGS7-Gao 108 and RGS8-Gao reg 106.
For COCCCNC(=O)c1ccc(CS(=O)(=O)c2ccc(OC)cc2)o1 the results were RGS16-Gao HTS 101, GSH bead fluor 14, RGS4-Gao reg 100, RGS7-Gao 101, Avidin fluor 24 and RGS8-Gao reg 102.
For CCN(CC)C(=O)Oc1ccc(Cl)c2cccnc12 the results were RGS16-Gao HTS 100, GSH bead fluor 29, RGS4-Gao reg 101, RGS7-Gao inconclusive, Avidin fluor 10 and RGS8-Gao reg 103.
Screening O=C(CC(C(=O)N1CCc2ccccc21)n1ccnc1)NCc1ccccc1 (centres undefined) returned RGS16-Gao HTS 476, GSH bead fluor 28, RGS4-Gao reg 115, RGS7-Gao 113, Avidin fluor 4, RGS8-Gao reg 143*[activator], RGS-Gao 115*, Biotin-avidin 2, RGS8-Gao single 102, RGS7-Gao single 104, RGS16-Gao conf 104, RGS4-Gao confirm 102 and RGS19-Gao single 100.
For COc1cccc(-c2c3c([nH]c(=O)c2C#N)CCc2cc(OC)ccc2-3)c1 the results were RGS16-Gao HTS 95, RGS4-Gao reg 88, RGS7-Gao inconclusive, Avidin fluor 10 and RGS8-Gao reg 102.
Screening COc1ccccc1N1CCN(C(=O)CSc2nc(-c3ccccc3)cc(=O)[nH]2)CC1 returned RGS16-Gao HTS 103, GSH bead fluor 22, RGS4-Gao reg 100, RGS7-Gao 97, Avidin fluor 29 and RGS8-Gao reg 101.
CCNC(=O)C(Sc1ccccc1)c1ccccc1 (centres undefined) was read as RGS16-Gao HTS 252*[activator], GSH bead fluor 21, RGS4-Gao reg 106, RGS7-Gao 105, Avidin fluor 21, RGS8-Gao reg 130, RGS-Gao 106*, Biotin-avidin 0, RGS8-Gao single 101, RGS7-Gao single 105, RGS16-Gao conf 99, RGS4-Gao confirm 101 and RGS19-Gao single 92.
Screening CCOc1cc(CNC(C)C)c(Cl)cc1OCC(=O)NCCc1ccccc1 returned RGS16-Gao HTS 108, GSH bead fluor 11, RGS4-Gao reg 104, RGS7-Gao 105, Avidin fluor 25 and RGS8-Gao reg 105.
`CCOc1cc(O)c(-c2[nH]ncc2-c2nc(C)cs2)cc1CC` gave RGS16-Gao HTS 87, RGS4-Gao reg 96, RGS7-Gao inconclusive, Avidin fluor 8 and RGS8-Gao reg 100.
CSc1snc(SCC(N)=O)c1C#N was read as RGS16-Gao HTS 104, GSH bead fluor 15, RGS4-Gao reg 102, RGS7-Gao 98, Avidin fluor 8 and RGS8-Gao reg 100.
For CC(Sc1cnccn1)C(=O)O (centres undefined) the results were RGS16-Gao HTS 100, GSH bead fluor 10, RGS4-Gao reg 99, RGS7-Gao 99, Avidin fluor 8 and RGS8-Gao reg 100.
O=C(Nc1ccc(-c2cn3ccccc3n2)cc1)c1cccs1 was read as RGS16-Gao HTS 102, GSH bead fluor 18, RGS4-Gao reg 101, RGS7-Gao inconclusive, Avidin fluor 9 and RGS8-Gao reg 99.
`CSCCC(NS(=O)(=O)c1ccc(F)cc1)C(=O)NCc1ccc(S(N)(=O)=O)cc1` (centres undefined) gave RGS16-Gao HTS 104, RGS4-Gao reg 100, RGS7-Gao inconclusive and RGS8-Gao reg 100.
